From ChEMBL document CHEMBL1961873, “Compounds: GSK PKIS; Assays: Nanosyn kinase panel” (2012) come the findings set out here.

Experiment [1] has as its target Glycogen synthase kinase-3 beta (Homo sapiens) (UniProt P49841). The following applies: at 1 µM.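 Also: reported values are mean percent inhibition of GSK3B.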
The target in experiment [2] is Homeodomain-interacting protein kinase 1 (Homo sapiens) (UniProt Q86Z02). To be noted: at 0.1 µM.
For experiment [3] the target is unchanged. To be noted: at 1 µM.
Experiment [4] has as its target T1, Homeodomain-interacting protein kinase 4 (Homo sapiens) (UniProt Q8NE63).
T1 sequence (whole entry): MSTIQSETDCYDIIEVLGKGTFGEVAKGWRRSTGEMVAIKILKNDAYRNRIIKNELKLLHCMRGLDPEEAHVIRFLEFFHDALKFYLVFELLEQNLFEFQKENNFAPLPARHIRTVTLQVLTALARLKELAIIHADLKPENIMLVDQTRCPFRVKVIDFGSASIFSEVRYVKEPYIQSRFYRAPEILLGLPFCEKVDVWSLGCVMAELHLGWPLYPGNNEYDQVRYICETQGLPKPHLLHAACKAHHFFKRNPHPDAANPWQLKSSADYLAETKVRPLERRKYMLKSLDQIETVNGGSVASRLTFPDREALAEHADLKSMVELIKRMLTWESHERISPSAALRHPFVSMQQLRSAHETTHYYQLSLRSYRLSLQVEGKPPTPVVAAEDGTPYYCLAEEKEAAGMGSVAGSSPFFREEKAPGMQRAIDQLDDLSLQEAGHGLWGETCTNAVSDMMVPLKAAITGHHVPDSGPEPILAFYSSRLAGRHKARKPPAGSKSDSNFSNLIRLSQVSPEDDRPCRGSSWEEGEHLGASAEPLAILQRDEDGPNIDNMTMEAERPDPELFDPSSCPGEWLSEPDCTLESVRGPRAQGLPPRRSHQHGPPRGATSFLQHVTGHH
The following applies: at 0.1 µM.

The target of experiment [5] is T1, Homeodomain-interacting protein kinase 4 (Homo sapiens). To be noted: at 1 µM.
Experiment [6] deals with Mitogen-activated protein kinase 9 (Homo sapiens) (UniProt P45984). The following applies: at 0.1 µM.
Chain of Mitogen-activated protein kinase 9 (Homo sapiens) (P45984 whole entry, looked up): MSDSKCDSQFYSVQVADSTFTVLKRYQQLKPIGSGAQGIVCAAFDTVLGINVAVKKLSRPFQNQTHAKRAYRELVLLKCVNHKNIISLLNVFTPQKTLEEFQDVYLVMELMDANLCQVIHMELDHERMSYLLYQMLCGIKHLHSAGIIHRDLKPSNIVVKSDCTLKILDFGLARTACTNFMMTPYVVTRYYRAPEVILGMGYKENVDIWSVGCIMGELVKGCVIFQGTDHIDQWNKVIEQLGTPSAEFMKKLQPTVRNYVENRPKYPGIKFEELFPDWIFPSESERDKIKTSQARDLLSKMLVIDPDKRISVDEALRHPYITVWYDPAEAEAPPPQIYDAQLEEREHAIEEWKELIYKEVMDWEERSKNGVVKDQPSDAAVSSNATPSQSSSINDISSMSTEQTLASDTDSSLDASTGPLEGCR
Experiment [7] has the same target. The following applies: at 1 µM.
Experiment [8] has as its target Mitogen-activated protein kinase 1 (Homo sapiens) (UniProt P28482). To be noted: at 0.1 µM.
Experiment [9] shares this target. The following applies: at 1 µM.
In experiment [10] the target is Mitogen-activated protein kinase 3 (Homo sapiens) (UniProt P27361). The following applies: at 0.1 µM.
Chain of Mitogen-activated protein kinase 3 (Homo sapiens) (P27361 whole entry): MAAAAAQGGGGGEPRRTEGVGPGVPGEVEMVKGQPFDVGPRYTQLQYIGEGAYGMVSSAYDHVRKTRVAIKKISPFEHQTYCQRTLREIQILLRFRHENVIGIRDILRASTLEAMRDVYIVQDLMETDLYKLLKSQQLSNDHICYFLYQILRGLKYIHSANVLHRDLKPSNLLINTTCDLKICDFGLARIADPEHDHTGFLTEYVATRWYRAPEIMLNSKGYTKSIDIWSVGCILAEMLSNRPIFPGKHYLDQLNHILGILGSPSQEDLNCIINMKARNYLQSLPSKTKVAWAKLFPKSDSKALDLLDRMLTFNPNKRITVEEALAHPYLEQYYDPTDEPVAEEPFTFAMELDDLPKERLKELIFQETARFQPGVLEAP
The target is the same in experiment [11]. To be noted: at 1 µM.
The target in experiment [12] is SRSF protein kinase 3 (Homo sapiens) (UniProt Q9UPE1). The following applies: at 0.1 µM.
Chain of SRSF protein kinase 3 (Homo sapiens) (Q9UPE1 whole entry): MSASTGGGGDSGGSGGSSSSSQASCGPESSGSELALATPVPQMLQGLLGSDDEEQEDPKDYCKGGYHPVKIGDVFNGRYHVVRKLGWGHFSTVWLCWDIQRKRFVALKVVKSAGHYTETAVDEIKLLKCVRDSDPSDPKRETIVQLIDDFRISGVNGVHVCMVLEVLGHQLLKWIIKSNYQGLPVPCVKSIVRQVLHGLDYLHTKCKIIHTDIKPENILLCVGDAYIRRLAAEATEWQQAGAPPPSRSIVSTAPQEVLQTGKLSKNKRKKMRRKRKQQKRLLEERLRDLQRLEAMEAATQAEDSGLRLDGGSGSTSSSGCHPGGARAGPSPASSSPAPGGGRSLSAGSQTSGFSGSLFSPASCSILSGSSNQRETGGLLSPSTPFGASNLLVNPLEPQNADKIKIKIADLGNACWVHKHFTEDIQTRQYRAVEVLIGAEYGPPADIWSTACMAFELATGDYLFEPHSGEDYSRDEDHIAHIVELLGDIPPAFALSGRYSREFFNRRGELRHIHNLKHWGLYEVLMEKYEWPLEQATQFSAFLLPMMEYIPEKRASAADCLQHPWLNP
Experiment [13] shares this target. To be noted: at 1 µM.
The target of experiment [14] is Mitogen-activated protein kinase 14 (Homo sapiens) (UniProt Q16539). The following applies: at 0.1 µM.
Chain of Mitogen-activated protein kinase 14 (Homo sapiens) (Q16539 whole entry): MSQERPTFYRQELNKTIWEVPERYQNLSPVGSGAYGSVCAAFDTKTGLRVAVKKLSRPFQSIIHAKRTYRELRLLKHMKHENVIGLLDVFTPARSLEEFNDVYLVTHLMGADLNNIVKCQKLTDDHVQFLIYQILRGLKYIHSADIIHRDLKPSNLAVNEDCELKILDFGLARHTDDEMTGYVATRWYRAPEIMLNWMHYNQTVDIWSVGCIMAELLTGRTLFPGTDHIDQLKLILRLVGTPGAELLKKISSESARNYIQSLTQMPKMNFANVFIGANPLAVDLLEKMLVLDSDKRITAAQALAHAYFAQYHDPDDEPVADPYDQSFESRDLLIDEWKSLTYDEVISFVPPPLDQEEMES
Experiment [15] has the same target. The following applies: at 1 µM.
For experiment [16], the target named is Mitogen-activated protein kinase 11 (Homo sapiens) (UniProt Q15759). To be noted: at 0.1 µM.
Chain of Mitogen-activated protein kinase 11 (Homo sapiens) (Q15759 whole entry): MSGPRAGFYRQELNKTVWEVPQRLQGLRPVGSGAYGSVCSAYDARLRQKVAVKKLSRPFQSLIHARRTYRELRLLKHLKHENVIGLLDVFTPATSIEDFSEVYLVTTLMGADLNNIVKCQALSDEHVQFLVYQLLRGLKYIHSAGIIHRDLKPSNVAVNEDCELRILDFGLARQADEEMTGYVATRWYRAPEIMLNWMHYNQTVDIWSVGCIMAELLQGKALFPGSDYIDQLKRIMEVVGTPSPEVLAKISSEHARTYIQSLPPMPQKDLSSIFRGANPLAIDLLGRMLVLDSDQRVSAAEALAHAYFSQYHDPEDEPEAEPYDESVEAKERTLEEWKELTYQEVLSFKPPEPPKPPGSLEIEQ
For experiment [17] the target is unchanged. The following applies: at 1 µM.
The target in experiment [18] is T2, Mitogen-activated protein kinase 13 (Homo sapiens) (UniProt O15264).
T2 sequence (whole entry): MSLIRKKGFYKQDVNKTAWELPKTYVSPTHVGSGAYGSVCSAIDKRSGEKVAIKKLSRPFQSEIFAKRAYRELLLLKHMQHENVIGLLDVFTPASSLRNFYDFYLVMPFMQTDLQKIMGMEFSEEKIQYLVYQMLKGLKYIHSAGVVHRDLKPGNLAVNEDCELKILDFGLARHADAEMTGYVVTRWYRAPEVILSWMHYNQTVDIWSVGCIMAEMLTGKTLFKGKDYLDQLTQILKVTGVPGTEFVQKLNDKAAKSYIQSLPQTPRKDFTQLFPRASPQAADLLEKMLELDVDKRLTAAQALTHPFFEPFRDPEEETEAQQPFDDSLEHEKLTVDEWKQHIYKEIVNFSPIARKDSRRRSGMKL
The following applies: at 0.1 µM.

Experiment [19] concerns the target T2, Mitogen-activated protein kinase 13 (Homo sapiens). The following applies: at 1 µM.
In experiment [20] the target is T3, Mitogen-activated protein kinase 12 (Homo sapiens) (UniProt P53778).
T3 sequence (whole entry): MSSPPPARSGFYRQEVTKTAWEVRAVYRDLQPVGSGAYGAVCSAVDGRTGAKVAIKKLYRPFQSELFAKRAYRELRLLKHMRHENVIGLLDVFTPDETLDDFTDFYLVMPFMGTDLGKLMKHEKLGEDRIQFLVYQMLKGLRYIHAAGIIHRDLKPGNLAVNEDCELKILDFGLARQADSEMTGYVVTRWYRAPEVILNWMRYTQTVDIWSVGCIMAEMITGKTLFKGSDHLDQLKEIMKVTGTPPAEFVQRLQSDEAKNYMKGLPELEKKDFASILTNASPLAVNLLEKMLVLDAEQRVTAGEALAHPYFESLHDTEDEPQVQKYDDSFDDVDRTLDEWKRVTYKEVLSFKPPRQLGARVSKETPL
The following applies: at 0.1 µM.

Chain of Glycogen synthase kinase-3 beta (Homo sapiens) (P49841 whole entry, looked up): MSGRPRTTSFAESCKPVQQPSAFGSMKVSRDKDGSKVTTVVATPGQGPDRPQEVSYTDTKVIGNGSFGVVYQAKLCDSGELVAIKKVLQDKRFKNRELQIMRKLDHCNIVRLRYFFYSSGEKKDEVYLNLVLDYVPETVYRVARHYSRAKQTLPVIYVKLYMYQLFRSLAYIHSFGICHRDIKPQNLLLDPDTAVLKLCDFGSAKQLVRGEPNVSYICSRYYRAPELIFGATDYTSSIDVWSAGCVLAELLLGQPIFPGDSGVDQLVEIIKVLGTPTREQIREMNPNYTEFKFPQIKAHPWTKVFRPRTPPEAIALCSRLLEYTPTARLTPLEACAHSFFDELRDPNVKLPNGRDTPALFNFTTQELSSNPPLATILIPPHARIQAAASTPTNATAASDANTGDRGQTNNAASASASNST
Chain of Homeodomain-interacting protein kinase 1 (Homo sapiens) (Q86Z02 whole entry, looked up): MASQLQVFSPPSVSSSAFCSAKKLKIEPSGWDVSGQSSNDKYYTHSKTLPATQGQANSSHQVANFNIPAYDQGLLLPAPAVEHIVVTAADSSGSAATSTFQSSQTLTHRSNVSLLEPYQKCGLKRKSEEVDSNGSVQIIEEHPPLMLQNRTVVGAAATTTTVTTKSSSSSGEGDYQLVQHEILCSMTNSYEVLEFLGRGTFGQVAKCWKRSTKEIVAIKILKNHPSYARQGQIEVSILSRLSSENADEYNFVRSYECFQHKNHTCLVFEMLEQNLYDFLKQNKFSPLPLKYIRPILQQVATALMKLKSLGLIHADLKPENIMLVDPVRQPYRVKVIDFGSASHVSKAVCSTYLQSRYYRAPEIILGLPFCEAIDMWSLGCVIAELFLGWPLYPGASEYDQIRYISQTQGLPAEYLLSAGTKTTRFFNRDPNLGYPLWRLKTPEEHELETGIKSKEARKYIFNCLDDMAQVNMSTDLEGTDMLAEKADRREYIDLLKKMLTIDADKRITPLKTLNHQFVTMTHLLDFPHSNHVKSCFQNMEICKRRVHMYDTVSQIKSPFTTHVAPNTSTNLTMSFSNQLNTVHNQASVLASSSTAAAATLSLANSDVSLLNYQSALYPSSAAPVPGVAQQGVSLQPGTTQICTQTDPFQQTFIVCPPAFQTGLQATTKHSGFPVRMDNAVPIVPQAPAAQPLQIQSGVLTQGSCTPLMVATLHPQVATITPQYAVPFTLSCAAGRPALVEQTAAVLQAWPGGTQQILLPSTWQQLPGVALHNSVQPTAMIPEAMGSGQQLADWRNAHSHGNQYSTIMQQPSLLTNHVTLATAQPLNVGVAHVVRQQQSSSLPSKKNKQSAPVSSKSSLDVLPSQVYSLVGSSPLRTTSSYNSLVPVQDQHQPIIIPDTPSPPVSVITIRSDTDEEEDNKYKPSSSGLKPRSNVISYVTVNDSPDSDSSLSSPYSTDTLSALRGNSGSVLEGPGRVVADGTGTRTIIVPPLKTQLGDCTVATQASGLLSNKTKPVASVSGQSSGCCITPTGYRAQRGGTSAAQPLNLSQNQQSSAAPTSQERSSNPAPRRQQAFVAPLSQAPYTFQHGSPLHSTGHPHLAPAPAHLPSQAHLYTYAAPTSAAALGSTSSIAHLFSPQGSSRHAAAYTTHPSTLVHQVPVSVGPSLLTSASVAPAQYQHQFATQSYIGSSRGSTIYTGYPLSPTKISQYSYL
Chain of Mitogen-activated protein kinase 1 (Homo sapiens) (P28482 whole entry): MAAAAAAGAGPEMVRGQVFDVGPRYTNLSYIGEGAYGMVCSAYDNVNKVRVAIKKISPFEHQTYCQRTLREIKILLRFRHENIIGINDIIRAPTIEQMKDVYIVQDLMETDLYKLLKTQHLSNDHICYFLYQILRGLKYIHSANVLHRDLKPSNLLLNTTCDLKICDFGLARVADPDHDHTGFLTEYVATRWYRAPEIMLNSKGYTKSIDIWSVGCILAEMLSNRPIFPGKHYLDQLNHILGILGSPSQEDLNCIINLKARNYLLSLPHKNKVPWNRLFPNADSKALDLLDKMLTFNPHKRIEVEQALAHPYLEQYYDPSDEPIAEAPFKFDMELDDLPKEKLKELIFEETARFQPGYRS

Take `CNC(=O)c1cncc(/C=C/c2ccccc2C)c1`: the inhibition came to 10.8% in [1]; 2.37% in experiment [2]; 3.05% in [3]; 3.2% in [4]; 3.78% in [5]; 3.59% in experiment [6]. Also, the inhibition in experiment [7] was 5.08%; in [8], 7.05%; in experiment [9], 5.85%; in [10], 4.41%; in experiment [11], 4.66%; in experiment [12], -0.87%. Also, the inhibition is 3.21% in [13]; 3.76% in experiment [14]; 6.09% in experiment [15]; 4.82% in experiment [16]; 7.21% in experiment [17]; 4.01% in [18]. Further, the inhibition in experiment [19] turned out to be 3.77%; in [20], 1.29%.

For `CN(C)CCNC(=O)Nc1ccc(N(C)c2ccnc(Nc3ccc(CS(C)(=O)=O)cc3)n2)cc1`, the inhibition in experiment [1] stood at 4.47%; in experiment [2] it was 0.8%; in [3] it was 4.6%; in experiment [4] it was 0.19%; in [5], 3.28%; in experiment [6] it was 4.37%. For the same compound, the inhibition in [7] came to 5.22%; in [8] it was 5.77%; in experiment [9], 4.8%; in experiment [10], 2.98%; in experiment [11], 1.29%; in experiment [12], 1.45%. Further, the inhibition in experiment [13] was -2.85%; in [14] it was 2.66%; in [15], 7.04%; in [16] it was 2.16%; in experiment [17] it was 2.52%; in [18], 1.99%. The results for the inhibition in experiment [19] and in experiment [20] were 3.74% and -0.76%, respectively.

Regarding `NS(=O)(=O)c1cccc(N/C=C2\C(=O)Nc3ccccc32)c1`, the inhibition in experiment [1] is 19.7%; in experiment [2] it was -0.03%; in [3], 2.88%; in [4], 0.43%; in experiment [5], 4.51%; in experiment [6] it was 7.2%. In addition, the inhibition in experiment [7] was 10.9%; in [8], 2.99%; in experiment [9], 4.54%; in experiment [10] it was 1.72%; in experiment [11] it was 1.27%; in [12] it was -0.21%. The inhibition in [13] is 0.27%; in experiment [14], 7.96%; in [15] it was 13.5%; in experiment [16], 6.33%; in experiment [17], 9.54%; in experiment [18] it was 1.07%. Moreover, the inhibition was found to be 5.02% in experiment [19] and 1.32% in experiment [20].

Take `CS(=O)(=O)CCNCc1ccoc1-c1ccc2ncnc(Nc3ccc(OCc4ccccc4)cc3)c2c1`: the inhibition was 4.28% in [1]; -3.84% in [2]; 0.14% in [3]; 0.57% in experiment [4]; 2.87% in experiment [5]; 1.1% in [6]. Further, the inhibition in experiment [7] is 1.84%; in experiment [8] it was 0.72%; in experiment [9], 2.14%; in [10], 0.52%; in [11], 1.25%; in experiment [12] it was -1.87%. Also, the inhibition is -1.49% in experiment [13]; 2.69% in experiment [14]; 0.9% in [15]; 2.25% in [16]; 1.9% in [17]; 0.46% in [18]. The inhibition in experiment [19] is -0.76%; in experiment [20], 0.71%.

Consider `O=C(O[C@H]1CN[C@H](C#Cc2cc3ncnc(Nc4ccc(OCc5cccc(F)c5)c(Cl)c4)c3s2)C1)N1CCOCC1`, for which the inhibition in experiment [1] was 4.2%; in [2] it was 1.86%; in [3] it was 0.81%; in [4], 2.71%; in experiment [5], 4.99%; in experiment [6], 3.19%. In addition, the inhibition in experiment [7] is 7.19%; in experiment [8], 7.72%; in [9], 5.38%; in [10] it was 4.82%; in [11], 5.48%; in experiment [12], -1.6%. In addition, the inhibition was -1.95% in [13]; 3.55% in [14]; 7.34% in experiment [15]; 5.95% in experiment [16]; 5.11% in experiment [17]; 1.84% in experiment [18]. Moreover, the inhibition was 6.02% in experiment [19] and 3.76% in [20].

As to `CCS(=O)(=O)c1ccc(OC)c(Nc2ncc(-c3cccc(F)c3)o2)c1`, the inhibition in experiment [1] amounted to 4.08%; in experiment [2], 1.26%; in experiment [3] it was 23.8%; in experiment [4], 4.37%; in [5], 30%; in [6], 7.66%. For the same compound, the inhibition was 7.11% in [7]; 6.33% in experiment [8]; 7.09% in experiment [9]; 4.68% in experiment [10]; 5.09% in experiment [11]; -2.3% in [12]. Further, the inhibition in [13] amounted to 0.15%; in experiment [14], 13.4%; in experiment [15], 14.9%; in experiment [16], 4.8%; in experiment [17] it was 7.52%; in [18] it was 5.58%. For the same compound, the figures for the inhibition in experiment [19] and in experiment [20] were 5.36% and 3.31%, respectively.

By inhibition is commonly meant the relative decrease from the control value, in per cent.
